The campaign covered roughly 96,000 compounds. About 20,000 (21%) were called active.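 The calls were made as follows: active = CYP2C19 inhibition above a set limit at 5 µM in the primary screen (cut at about 50% in these data); inactive = the rest.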 The list is a sample of the results.

Chain of Cytochrome P450 2C19 (Homo sapiens) (P33261 whole entry, looked up): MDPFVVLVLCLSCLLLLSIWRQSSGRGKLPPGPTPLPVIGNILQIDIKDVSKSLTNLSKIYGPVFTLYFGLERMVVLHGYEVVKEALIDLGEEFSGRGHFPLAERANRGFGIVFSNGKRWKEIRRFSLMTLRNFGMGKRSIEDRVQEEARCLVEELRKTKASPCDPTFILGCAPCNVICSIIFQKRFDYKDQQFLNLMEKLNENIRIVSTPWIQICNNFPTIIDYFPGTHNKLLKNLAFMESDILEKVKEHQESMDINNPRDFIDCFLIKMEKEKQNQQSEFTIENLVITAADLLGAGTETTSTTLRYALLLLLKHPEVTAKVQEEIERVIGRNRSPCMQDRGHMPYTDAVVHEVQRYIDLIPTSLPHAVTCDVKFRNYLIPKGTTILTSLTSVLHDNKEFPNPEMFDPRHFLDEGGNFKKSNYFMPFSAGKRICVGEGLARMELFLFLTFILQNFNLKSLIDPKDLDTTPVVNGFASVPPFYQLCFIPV

The experiment has as its target Cytochrome P450 2C19 (Homo sapiens) (UniProt P33261). Nature of the experiment: blockers of cytochrome P450 2C19 activity – biochemical, luminescence, ADME assay, primary screen (AID 778).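 Also: plate controls were negative control wells for no effect and 2.5 mM tranylcypromine positive control for full effect.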 To be noted: CYP2C19 Supersomes, luciferin-H EGE luminescence, 30 min; at 5 µM; stronger effect = higher value.
As for `CCOC(=O)N1CCC(NC(=O)Cc2cn(C)c3ccccc23)CC1`, the inhibition (commonly the change of the read-out against control, counted positive when it falls) is -8.8% (inactive).

`CC(=O)OC(C(=O)NCCc1ccccc1)c1cccnc1` (stereo unspecified): the inhibition is 0% (inactive).

Take `O=C(NCCc1ccccn1)c1cc(C(=O)C2CCCCC2)c[nH]1`: the inhibition was -1.5% (inactive).

With `Cc1ncc(CC(=O)n2cc(C(=O)c3cc(Cl)ccc3O)cn2)s1`, the inhibition is 61% (active).

For the compound `CCCOC(=O)CC1C(=O)NCCN1Cc1ccc(F)cc1` (stereo unspecified), the inhibition was 19.1% (inactive).

Turning to `CCC(=O)Nc1ccc(C(=O)Nc2cc(C)on2)cc1`, the inhibition is 14.7% (inactive).

As to `COc1ccc(NS(=O)(=O)c2ccc(NC(=O)C(C)(C(F)(F)F)C(F)(F)F)cc2)nn1`, the inhibition was -7.1% (inactive).

As for `CCOC(=O)N1CCN(C(=O)c2ccc(CN(c3ccc(C)c(C)c3)S(C)(=O)=O)cc2)CC1`, the inhibition was 57.3% (active).

`CCOC(=O)C1CCN(C(=O)Nc2ccc(Cl)cc2)CC1`: the inhibition was 63.1% (active).

Consider `CCOC(=O)CC1C(=O)NCCN1C(=O)COc1ccc(Br)cc1C` (stereo unspecified), for which the inhibition was 15.5% (inactive).

With `CCOc1cc(N2CCOCC2)c(OCC)cc1NC(=O)COC(=O)[C@H](Cc1c[nH]c2ccccc12)NC(C)=O`, the inhibition is -4.2% (inactive).

With `O=C1C2C3C=CC(C4CC34)C2C(=O)N1/N=C/c1ccc(-c2ccccc2[N+](=O)[O-])o1` (stereo unspecified), the inhibition was 72.2% (active).

Take `Cn1c(=N)n(CC(O)c2ccccc2)c2ccccc21` (stereo unspecified): the inhibition was -12.3% (inactive).

Turning to `CCCCNC(=O)CSc1nc2ccc(NC(=O)CSc3nnc(COc4ccccc4C)n3C)cc2s1`, the inhibition was 19.1% (inactive).

For the compound `COc1ccc(N(CC(=O)NC2CCCCCCC2)S(=O)(=O)c2c(C)nn(C)c2C)cc1`, the inhibition was 42.8% (inactive).

On to `COC(=O)c1ccc(CSc2nc3cc(Cl)ccc3o2)cc1`, for which the inhibition is -5.7% (inactive).

Take `O=C(CSc1nc(-c2ccco2)cc(C(F)(F)F)n1)N1CCc2ccccc2C1`: the inhibition was 42.7% (inactive).

In the case of `Cc1cccc(N2CC(C)Cn3c2nc2c3c(=O)n(CC(=O)OCc3ccccc3)c(=O)n2C)c1` (stereo unspecified), the inhibition is 66.5% (active).

`CCOc1ccc(C(=O)Nc2cc(OC)ccc2OC)cc1`: the inhibition is 77% (active).

Take `CCN1CC=C2C(C#N)=C(N)C(C#N)(C#N)[C@H](c3ccoc3)[C@H]2C1`: the inhibition was 7.1% (inactive).

In the case of `O=C(Nc1nnc(CCc2ccccc2)s1)C1CCCO1` (stereo unspecified), the inhibition was 15.6% (inactive).

As for `Cc1ccc(-n2c(C)cc(/C=C(\C#N)C(=O)NCC3CCCO3)c2C)cc1` (stereo unspecified), the inhibition is 31.5% (inactive).

`CCOc1ccccc1N(CC(=O)NC1CCCCC1)C(=O)CCCC(=O)Nc1ccccn1`: the inhibition is 68.9% (active).

Turning to `O=C(Nc1ccc2c(c1)OCCO2)C(c1ccc(F)cc1)N1CCCCC1` (stereo unspecified), the inhibition was 56.5% (active).

Turning to `C=CCOc1cccc(CNn2cn[nH]c2=S)c1`, the inhibition is 33.9% (inactive).

As to `CCOC(=O)CSc1nnc(NC(=O)c2cccc(S(=O)(=O)N3CCCCC3)c2)s1`, the inhibition was 7.4% (inactive).

`CCOC(=O)c1c(N)sc(C(C)=O)c1C`: the inhibition was 22.5% (inactive).

Take `CCC(C)NC(=O)c1cc(Cl)ccc1OC` (stereo unspecified): the inhibition was 22% (inactive).

In the case of `COc1ccc(S(=O)(=O)N(CCCN2CCCC2=O)Cc2cc3c(C)ccc(C)c3[nH]c2=O)cc1`, the inhibition is 38.4% (inactive).

As to `CN1CCCN(S(=O)(=O)c2ccc3c(c2)OCCO3)CC1`, the inhibition is -1.5% (inactive).

`C=CCSc1nc(Cc2ccc(Cl)cc2)nc2ccccc12`: the inhibition is 0% (inactive).

For the compound `CC1(C)C(=O)C2(CCCCC2)C(=O)OC1c1cccs1` (stereo unspecified), the inhibition was 15.1% (inactive).

Take `Cc1cc(C)cc(OCc2nnc(SCC(=O)OC3CCCCC3)o2)c1`: the inhibition is 4.2% (inactive).

Turning to `O=C(CCCN1C(=O)CCC1=O)Nc1ccc(Cl)c(C(F)(F)F)c1`, the inhibition is 11.2% (inactive).

With `CC(C)(C)C(=O)CCN1C(=O)C2(OCCO2)c2ccccc21`, the inhibition is 30% (inactive).

With `CCN(CC)C(=O)CC1(c2ccccc2OC)CCOC(C(C)C)C1` (stereo unspecified), the inhibition was 73.3% (active).

In the case of `Cc1cc(NC(=O)COn2nnc3ccccc32)no1`, the inhibition was 28.7% (inactive).

For `COc1cccc2c1OCC(C(=O)NCc1ccc(Cl)cc1Cl)=C2`, the inhibition was 28.2% (inactive).

As to `O=C(Oc1ccccc1)Oc1ccc2c(c1)oc(=O)c1ccccc12`, the inhibition is -10.9% (inactive).

Regarding `CC(C)N(C(=O)COC(=O)c1ccccc1C(=O)N1CCN(c2ccc(F)cc2)CC1)C(C)C`, the inhibition is 44.2% (inactive).

`CC(c1ccco1)N(C(=O)c1ccc(S(=O)(=O)N2CCCCC2)cc1)c1ccccn1` (stereo unspecified): the inhibition was 59.1% (active).

In the case of `CCOC(=O)NNC(=O)c1ccc(Cl)cc1`, the inhibition was 6.6% (inactive).

`CN(C(=O)CC(NC(=O)c1ccccc1)(c1ccccc1)c1ccccc1)c1ccccc1`: the inhibition was 36.4% (inactive).

As to `Cc1c(C(=O)OC(C)C)sc(NC(=O)c2cccnc2)c1C#N`, the inhibition was 1.5% (inactive).

Regarding `COc1ccc(OC)c(NC(=O)CCN2CCC(C)CC2)c1`, the inhibition is 89.8% (active).

Regarding `CCN1CCN(Cc2nc3c(c(=O)n(C)c(=O)n3C)n2CC(=O)c2ccccc2)CC1`, the inhibition is 4.3% (inactive).

Take `O=C(O)c1cscn1`: the inhibition was -12.7% (inactive).

In the case of `COc1ccc(C2C(C(=O)Nc3ccccc3OC)=C(C)Nc3nnnn32)c(OC)c1` (stereo unspecified), the inhibition is 32.5% (inactive).

For the compound `CC(=O)NC(Cc1ccc(F)cc1)C(=O)O` (stereo unspecified), the inhibition is -5.1% (inactive).

Turning to `CCc1c(C)sc(NC(=O)OC)c1C(=O)N1CCOCC1`, the inhibition was -0.7% (inactive).

Consider `CCOC(=O)Cc1csc(NC(=O)CSc2nc(C)cc(=O)[nH]2)n1`, for which the inhibition is 12.8% (inactive).

Take `C=CCn1c(SCC(=O)Nc2nc3ccccc3s2)nnc1-c1ccccc1O`: the inhibition was 54.6% (active).

For `CCCNC(=O)NCc1ccc(N2CCCC2=O)cc1`, the inhibition was 3.6% (inactive).

Regarding `O=C1CCCN1CCCNc1ncnc2c1[nH]c1ccccc12`, the inhibition was 39% (inactive).

For the compound `COc1ccccc1CNCc1cccs1`, the inhibition is 31.8% (inactive).

In the case of `CCOc1cc2[nH]c(=O)n(CCC(=O)NCc3ccc(OC)cc3)c(=O)c2cc1OCC`, the inhibition is -6% (inactive).

Regarding `Clc1cccc(N=C2NN=C(c3ccc4c(c3)OCCO4)CS2)c1`, the inhibition is 24.7% (inactive).

As for `CCCCNC(=O)CCNC(=O)c1ccc(C(C)(C)C)cc1`, the inhibition was 31.5% (inactive).

For the compound `CCOC(=O)c1cnc(SC)nc1Sc1ccc(Cl)cc1Cl`, the inhibition was 25.2% (inactive).

For `CCCc1nc(N2CCN(C)CC2)c2sc(=S)n(-c3ccccc3)c2n1`, the inhibition is 4.4% (inactive).

On to `CCOC(=O)c1c(NC(=S)NC(=O)c2ccco2)sc2c1CCCC2`, for which the inhibition was -3.4% (inactive).

For `Nc1ccc(C(=O)OCC(=O)NC2CCCc3ccccc32)cc1[N+](=O)[O-]` (stereo unspecified), the inhibition is 34.6% (inactive).

Consider `CSc1ccc(S(=O)(=O)NC2CCCCC2)cc1`, for which the inhibition was 88.8% (active).

Consider `Cc1ccc(C)c(NC(=O)C2Cc3ccccc3CN2C(=O)OCc2ccccc2)c1` (stereo unspecified), for which the inhibition was 62.3% (active).

Turning to `CC1=C(C(=O)Nc2ccc(Cl)cc2)C(c2ccco2)NC(=O)N1` (stereo unspecified), the inhibition was 18.4% (inactive).

In the case of `CCC(=O)N1c2ccc(S(=O)(=O)CCC(=O)N3CCN(c4ccccc4)CC3)cc2CC1C` (stereo unspecified), the inhibition is 26.2% (inactive).

Source of the values: PubChem BioAssay AID778 (Sanford-Burnham Center for Chemical Genomics, 2007).
